# “And” between values parts separate entries of the source, which are not always exact repeats. Equal entries are not always repeated. A structure can be active in one record and inactive in another. The source made the active and inactive calls. The calls were made as follows: active = hit-call score of the fitted dose curve at least 0.9, where 1 is the maximum; inactive = score below 0.9.
# Tests used:
# [1] = APR_HepG2_P-H2AX_72hr: Apredica 72-hour HepG2 Assay for H2AX Phosphorylation (AID 2282916); conditions: imaging, actives raise or lower the signal;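 also: phospho-histone H2A.x immunostain intensity per cell marking DNA damage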
# Outline: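 Human hepatoma HepG2 cells are dosed across ten concentrations (0.39 to 200 uM, 0.5% v/v DMSO) and incubated 72 hr. Phospho-histone H2A.x is then detected by antibody staining alongside c-Jun and Hoechst, and quantified by automated fluorescence imaging.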
# [2] = APR_HepG2_MitoMembPot_72hr: Apredica 72-hour HepG2 Assay for Mitochondrial Membrane Potential (AID 2282917); conditions: imaging, actives raise or lower the signal
# Outline: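 HepG2 cells exposed 72 h to compounds at 0.39–200 uM (0.5% v/v DMSO, duplicates); MitoTracker Red CMXRos 250 nM loaded 30 min before 3.7% formaldehyde fixation, imaged by HCS fluorescence. Bidirectional fit versus DMSO.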
# [3] = APR_HepG2_MitoticArrest_72hr: Apredica 72-hour HepG2 Assay for Mitotic Arrest (AID 2282918); conditions: high-content imaging, actives raise or lower the signal
# Outline: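 Using high-content imaging of fixed HepG2 cells, phospho-histone H3 signal was measured following a 72 hr incubation with ten-point compound dilutions up to 200 uM. DMSO served as the negative control and baseline for bidirectional curve fitting.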
# [4] = APR_HepG2_MicrotubuleCSK_72hr: Apredica 72-hour HepG2 Assay for Microtubule CSK Stabilty (AID 2282919); conditions: HepG2 microtubule cytoskeleton, high-content imaging, actives raise or lower the signal
# Outline: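 Ten-point dosing (0.39–200 uM, 0.5% DMSO) of HepG2 for 72 hr, with taxol as the cytoskeletal positive control. The cells were formaldehyde-fixed and then stained with alpha-tubulin/Cy5 and Hoechst. Imaging at 20x used a −2 um Z offset for tubulin.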
# [5] = APR_HepG2_P-H2AX_24hr: Apredica 24-hour HepG2 Assay for H2AX Phosphorylation (AID 2282920); conditions: high-content imaging, actives raise or lower the signal
# Outline: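 Human HepG2 liver cells, treated 24 hr with test chemicals (0.39–200 uM, final DMSO 0.5% v/v), are fixed and co-stained for phospho-H2A.x and c-Jun with Hoechst. Imaged intensity is fitted in both directions against DMSO controls.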
# [6] = APR_HepG2_StressKinase_72hr: Apredica 72-hour HepG2 Assay for Stress Kinase (AID 2282921); conditions: HepG2 stress kinase (phospho-c-Jun) imaging, actives raise or lower the signal
# Outline: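 After a 72 h compound treatment spanning 0.39 to 200 uM, formaldehyde-fixed cells are labelled for phosphorylated c-Jun and nuclei, imaged by automated fluorescence microscopy, and activity is fitted in both directions relative to DMSO controls.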
# [7] = APR_HepG2_StressKinase_24hr: Apredica 24-hour HepG2 Assay for Stress Kinase (AID 2282922); conditions: HepG2 stress kinase (phospho-c-Jun) imaging, actives raise or lower the signal
# Outline: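 After 24 hr compound treatment (up to 200 uM, final DMSO 0.5% v/v), HepG2 cells are fixed and multiplex-labeled; phospho-c-Jun intensity is captured by high-content fluorescence imaging and analyzed relative to DMSO.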
# [8] = APR_HepG2_p53Act_72hr: Apredica 72-hour HepG2 Assay for p53 Activation (AID 2282923); conditions: high-content imaging, actives raise or lower the signal;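 also: average cellular p53 protein immunofluorescence intensity in HepG2 cells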
# Outline: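 Imaging-based endpoint: after 72 hr compound exposure (up to 200 uM, 0.5% DMSO), fixed and permeabilized monolayers were labelled with anti-p53 antibody and imaged; signal change in either direction was fitted relative to DMSO controls.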
# [9] = APR_HepG2_MitoMass_72hr: Apredica 72-hour HepG2 Assay for Mitochondrial Mass (AID 2282924); conditions: high-content imaging, actives raise or lower the signal;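 also: MitoTracker Red CMXRos stain intensity per cell imaged as mitochondrial mass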
# Outline: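 Steps: treat HepG2 72 hr (0.39–200 uM, duplicate wells); load MitoTracker Red CMXRos, 250 nM, 30 min; fix with 3.7% formaldehyde, permeabilise with 0.5% Triton X-100; capture images, nuclei via Hoechst 33342; fit bidirectionally against DMSO.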
# [10] = APR_HepG2_NuclearSize_72hr: Apredica 72-hour HepG2 Assay for Nuclear Size (AID 2282925); conditions: high-content imaging, actives raise or lower the signal
# Outline: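 Compounds (0.39–200 uM, final DMSO 0.5%) were applied to HepG2 for 72 hr. Cells were then formaldehyde-fixed, permeabilized and labelled with Hoechst 33342. Nuclear diameter was quantified from six images per well.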
# [11] = ATG_CRE_CIS: Attagene CIS-FACTORIAL HepG2 Assay for human cAMP Responsive Element (CRE) binding protein 3 (AID 2282926); conditions: HepG2 CRE cis-reporter, Attagene multiplexed mRNA; actives raise or lower the signal
# Outline: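 Liver-derived HepG2, transfected with a CRE-containing reporter panel, exposed 24 h; transcript levels sized and quantified by capillary electrophoresis of labelled amplicons; signal changes either way referenced to vehicle.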
# [12] = biological target: CCAAT/enhancer-binding protein beta (Homo sapiens) (UniProt P17676); experiment: ATG_C_EBP_CIS: Attagene CIS-FACTORIAL HepG2 Assay for human CCAAT/Enhancer Binding Protein (C/EBP) beta (AID 2282927); conditions: HepG2 Attagene cis-factorial transcription factor reporter; actives raise or lower the signal
# Outline: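 Following a 24 h incubation with test chemical, transfected HepG2 cells yielded RNA whose reporter transcripts were quantified by RT-PCR and fluorescent capillary electrophoresis, with DMSO serving as baseline for bidirectional fitting.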
# [13] = ATG_CMV_CIS: Attagene CIS-FACTORIAL HepG2 Assay for human CMV (Internal Marker) (AID 2282928); conditions: HepG2 CMV promoter reporter, transcription factor profiling; actives raise or lower the signal;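 also: endpoint acts as a background internal control marker rather than a target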
# Outline: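 Bidirectional fits against DMSO are applied to reporter mRNA, read by RT-PCR with capillary electrophoresis, from HepG2 cells exposed 24 h. The endpoint serves as an internal CMV background marker within the cis-factorial reporter panel.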
# [14] = ATG_DR4_LXR_CIS: Attagene CIS-FACTORIAL HepG2 Assay for human Liver X Receptor (LXR), DR4 submotif (AID 2282929); conditions: HepG2 Attagene DR4 cis-reporter, mRNA transcription; actives raise or lower the signal
# Outline: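 Fluorescence intensity of labelled reporter cDNA fragments, separated by capillary electrophoresis, gives the signal. HepG2 cells bearing cis-regulated reporter constructs were treated 24 h; activity fitted bidirectionally relative to DMSO negative control.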
# [15] = biological target: Aryl hydrocarbon receptor (Homo sapiens) (UniProt P35869); experiment: ATG_Ahr_CIS: Attagene CIS-FACTORIAL HepG2 Assay for human Aryl Hydrocarbon Receptor (Ahr) (AID 2282930); conditions: HepG2 AhR cis-factorial reporter transcription; actives raise or lower the signal
# Outline: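 Values derive from bidirectional fitting against DMSO negative control. Underlying signal: cis-element reporter mRNA in transiently transfected HepG2, harvested 24 h post-dose and measured by RT-PCR plus capillary electrophoresis.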
# [16] = ATG_AP_1_CIS: Attagene CIS-FACTORIAL HepG2 Assay for human Activator Protein 1 (AP-1) (AID 2282931); conditions: HepG2 Attagene cis-factorial AP-1 reporter mRNA; actives raise or lower the signal
# Outline: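 Multiplexed HepG2 reporter assay, 24 h dosing. mRNA induction detected by RT-PCR plus capillary electrophoresis. Activity fitted in both directions against DMSO.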
# [17] = ATG_AP_2_CIS: Attagene CIS-FACTORIAL HepG2 Assay for human Activator Protein 2 (AP-2) (AID 2282932); conditions: HepG2 AP-2 cis-reporter, Attagene transcription factor profiling; actives raise or lower the signal
# Outline: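 Cells (HepG2) transfected with promoter-driven reporter constructs, treated 24 h. Total RNA reverse-transcribed, reporter cDNA PCR-amplified, FAM-labelled by primer extension, digested, resolved by capillary electrophoresis. Activity fitted both directions versus DMSO.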
# [18] = ATG_BRE_CIS: Attagene CIS-FACTORIAL HepG2 Assay for human Bone Morphogenetic Protein (BMP) Response Element (BRE) (AID 2282933); conditions: HepG2 BMP response element reporter, Attagene transcription factor profiling; actives raise or lower the signal
# Outline: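 Multiplexed cis-reporter assay, HepG2, 24 h exposure. mRNA from reporter units quantified via RT-PCR/CE; DMSO baseline; bidirectional curve fit.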
# [19] = biological target: Retinoic acid receptor alpha (Homo sapiens) (UniProt P10276); experiment: ATG_DR5_RAR_CIS: Attagene CIS-FACTORIAL HepG2 Assay for human Retinoic Acid Receptor Alpha (RARE), DR5 submotif (AID 2282934); conditions: HepG2 Attagene cis-factorial RARE DR5 reporter, mRNA; actives raise or lower the signal
# Outline: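 Endpoint fitted in both directions relative to DMSO as negative control. It reflects DR5 cis-element reporter mRNA induction in transiently transfected HepG2 cells, measured 24 h after dosing through RT-PCR and fluorescent capillary electrophoresis.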
# [20] = biological target: Transcription factor E2F1 (Homo sapiens) (UniProt Q01094); experiment: ATG_E2F_CIS: Attagene CIS-FACTORIAL HepG2 Assay for human E2F Transcription Factor 1 (AID 2282935); conditions: HepG2 Attagene cis-reporter, E2F reporter RNA transcripts; actives raise or lower the signal
# Outline: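 First, HepG2 cells were transfected with reporter transcription units. Next, they were dosed for 24 h. Then RNA was isolated, converted to cDNA, PCR-amplified, FAM-labeled, HpaI-digested and analyzed by capillary electrophoresis.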
# Sequence of Transcription factor E2F1 (Homo sapiens) (Q01094 whole entry, looked up): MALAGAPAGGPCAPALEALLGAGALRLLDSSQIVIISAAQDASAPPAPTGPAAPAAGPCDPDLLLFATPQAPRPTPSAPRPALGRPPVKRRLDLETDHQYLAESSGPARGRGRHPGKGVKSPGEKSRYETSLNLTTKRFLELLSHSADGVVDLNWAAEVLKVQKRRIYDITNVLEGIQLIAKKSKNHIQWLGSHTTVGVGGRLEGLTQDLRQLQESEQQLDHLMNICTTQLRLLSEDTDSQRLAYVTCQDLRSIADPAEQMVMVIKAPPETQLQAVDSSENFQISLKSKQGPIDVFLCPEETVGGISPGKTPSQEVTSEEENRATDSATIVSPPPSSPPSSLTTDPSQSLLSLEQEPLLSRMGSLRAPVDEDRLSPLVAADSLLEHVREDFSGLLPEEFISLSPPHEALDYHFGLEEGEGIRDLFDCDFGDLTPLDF
# Sequence of Aryl hydrocarbon receptor (Homo sapiens) (P35869 whole entry, looked up): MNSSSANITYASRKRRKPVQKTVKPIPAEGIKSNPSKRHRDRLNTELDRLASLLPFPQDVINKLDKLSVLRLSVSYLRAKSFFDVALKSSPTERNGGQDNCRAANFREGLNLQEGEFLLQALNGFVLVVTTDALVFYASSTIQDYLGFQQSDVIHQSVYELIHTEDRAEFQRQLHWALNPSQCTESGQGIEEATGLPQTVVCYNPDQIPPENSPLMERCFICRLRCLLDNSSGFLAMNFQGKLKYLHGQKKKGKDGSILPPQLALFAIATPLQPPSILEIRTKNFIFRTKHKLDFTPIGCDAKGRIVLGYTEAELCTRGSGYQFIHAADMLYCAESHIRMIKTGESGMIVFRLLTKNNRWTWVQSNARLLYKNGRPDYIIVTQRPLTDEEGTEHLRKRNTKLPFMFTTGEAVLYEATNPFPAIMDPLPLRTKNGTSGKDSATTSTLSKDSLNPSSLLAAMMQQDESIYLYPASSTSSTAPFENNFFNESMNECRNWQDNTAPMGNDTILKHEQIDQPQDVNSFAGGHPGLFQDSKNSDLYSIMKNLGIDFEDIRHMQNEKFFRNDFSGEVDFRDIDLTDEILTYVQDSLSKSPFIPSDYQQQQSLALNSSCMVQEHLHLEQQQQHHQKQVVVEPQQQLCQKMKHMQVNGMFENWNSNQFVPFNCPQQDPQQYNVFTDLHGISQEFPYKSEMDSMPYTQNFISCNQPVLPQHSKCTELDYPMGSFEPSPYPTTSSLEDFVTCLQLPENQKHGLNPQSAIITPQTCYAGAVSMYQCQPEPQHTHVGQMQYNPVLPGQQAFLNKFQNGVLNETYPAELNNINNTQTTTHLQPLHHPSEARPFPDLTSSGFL
# Sequence of CCAAT/enhancer-binding protein beta (Homo sapiens) (P17676 whole entry, looked up): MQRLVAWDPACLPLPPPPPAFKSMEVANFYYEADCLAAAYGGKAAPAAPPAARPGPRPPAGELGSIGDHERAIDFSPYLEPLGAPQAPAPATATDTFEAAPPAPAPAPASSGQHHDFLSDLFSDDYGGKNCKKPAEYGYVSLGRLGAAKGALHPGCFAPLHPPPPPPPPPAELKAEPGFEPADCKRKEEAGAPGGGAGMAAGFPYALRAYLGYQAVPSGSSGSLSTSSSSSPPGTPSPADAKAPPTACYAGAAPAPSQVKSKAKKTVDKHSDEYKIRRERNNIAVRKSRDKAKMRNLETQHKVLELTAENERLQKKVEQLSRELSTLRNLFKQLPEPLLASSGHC
# Sequence of Retinoic acid receptor alpha (Homo sapiens) (P10276 whole entry, looked up): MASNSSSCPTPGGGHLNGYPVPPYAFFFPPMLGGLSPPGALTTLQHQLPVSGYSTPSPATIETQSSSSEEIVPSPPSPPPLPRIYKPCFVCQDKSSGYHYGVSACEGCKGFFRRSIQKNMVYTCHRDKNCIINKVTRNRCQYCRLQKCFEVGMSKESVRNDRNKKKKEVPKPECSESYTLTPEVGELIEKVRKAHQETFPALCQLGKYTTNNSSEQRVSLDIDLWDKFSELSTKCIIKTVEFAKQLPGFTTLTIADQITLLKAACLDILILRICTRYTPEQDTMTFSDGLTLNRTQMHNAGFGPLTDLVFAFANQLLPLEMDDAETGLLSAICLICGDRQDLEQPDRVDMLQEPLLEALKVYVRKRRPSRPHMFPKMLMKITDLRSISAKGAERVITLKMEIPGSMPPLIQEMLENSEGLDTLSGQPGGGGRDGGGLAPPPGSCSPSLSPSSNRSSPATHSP
compound,measurement,setting,value
CC1(c2ccc(Oc3ccccc3)cc2)OC(=O)N(Nc2ccccc2)C1=O (centres undefined),outcome,[1],inactive
same,outcome,[2],inactive
same,outcome,[3],inactive
same,outcome,[4],inactive
same,AC50,[5],93.2 µM (active)
same,outcome,[6],inactive
same,outcome,[7],inactive
same,AC50,[8],121 µM (active)
same,outcome,[9],inactive
same,outcome,[10],inactive
same,AC50,[11],1.3 µM (active)
same,outcome,[12],inactive
same,outcome,[13],inactive
same,outcome,[14],inactive
same,outcome,[15],inactive
same,outcome,[16],inactive
same,outcome,[17],inactive
same,AC50,[18],1.14 µM (active)
same,outcome,[19],inactive
same,outcome,[20],inactive
C[C@H]1[C@H](c2ccc(Cl)cc2)SC(=O)N1C(=O)NC1CCCCC1,outcome,[1],inactive
same,AC50,[2],100 µM (active)
same,outcome,[3],inactive
same,AC50,[4],44.5 µM (active)
same,outcome,[5],inactive
same,outcome,[6],inactive
same,outcome,[7],inactive
same,outcome,[8],inactive
same,outcome,[9],inactive
same,outcome,[10],inactive
same,outcome,[11],inactive
same,outcome,[12],inactive
same,AC50,[13],13.8 µM (active)
same,AC50,[14],81.4 µM (active)
same,outcome,[15],inactive
same,AC50,[16],23.1 µM (active)
same,outcome,[17],inactive
same,outcome,[19],inactive
same,AC50,[20],20.9 µM (active)
CCC(C)(NC(=O)c1cc(Cl)c(C)c(Cl)c1)C(=O)CCl (centres undefined),outcome,[1],inactive
same,outcome,[2],inactive
same,outcome,[3],inactive
same,outcome,[4],inactive
same,outcome,[5],inactive
same,outcome,[6],inactive
same,outcome,[7],inactive
same,outcome,[8],inactive
same,outcome,[9],inactive
same,outcome,[10],inactive
same,outcome,[11],inactive
same,outcome,[12],inactive
same,outcome,[13],inactive
same,outcome,[14],inactive
same,outcome,[15],inactive
same,outcome,[16],inactive
same,outcome,[17],inactive
same,outcome,[18],inactive
same,outcome,[19],inactive
same,outcome,[20],inactive
Oc1cc(Cl)ccc1Oc1ccc(Cl)cc1Cl,AC50,[1],24.4 µM (active) and 34.3 µM (active)
same,outcome,[1],inactive
same,AC50,[2],35 µM (active)
same,outcome,[2],inactive
same,AC50,[3],27.9 µM (active)
same,outcome,[3],inactive
same,AC50,[4],98.6 µM (active) and 71.5 µM (active)
same,outcome,[4],inactive
same,AC50,[5],27.9 µM (active) and 45.5 µM (active)
same,outcome,[5],inactive
same,AC50,[6],49.2 µM (active)
same,outcome,[6],inactive
same,outcome,[7],inactive
same,AC50,[8],14.9 µM (active) and 16.3 µM (active)
same,outcome,[8],inactive
same,AC50,[9],170 µM (active)
same,outcome,[9],inactive
same,AC50,[10],36.8 µM (active)
same,outcome,[10],inactive
same,AC50,[11],8.07 µM (active) [middle of 4 runs]
same,outcome,[11],inactive
same,AC50,[12],20.5 µM (active)
same,outcome,[12],inactive
same,AC50,[13],8.95 µM (active) [middle of 5 runs]
same,outcome,[13],inactive
same,AC50,[14],17.6 µM (active) [middle of 4 runs]
same,outcome,[14],inactive
same,AC50,[15],5.97 µM (active)
same,outcome,[15],inactive
same,AC50,[16],8.94 µM (active) [middle of 5 runs]
